Measured values: PubChem BioAssay AID686977 (Southern Research Specialized Biocontainment Screening …, 2013)
The whole screen tested about 9,400 compounds, of which fewer than 10 were called active. About 5% were inconclusive and are not listed. Not all results are given here. Measured potencies and affinities stand elsewhere. Unmarked numbers belong to inactive results. How the calls were made is not given here.

Test: Vibrio cholerae quorum sensing activators, luminescence (AID 686977)
Conditions: V. cholerae quorum sensing reporter, 6 h, hits give high values; dose 50, dose unit µM unless noted

Row | Structure (SMILES) | luminescence
1 | O=C(c1ccccc1)n1ccc(-c2cnc(-c3ccccc3)s2)n1 | 0
2 | CC1CCc2nn(CC(=O)NCCC3=CCCCC3)cc2C1 (stereo unspecified) | 0
3 | C=CCn1c(SCc2cccc(C#N)c2)nnc1-c1ccccc1O | 360
4 | CCCC(c1nnnn1Cc1ccco1)N1CCN(c2cc(Cl)ccc2C)CC1 (stereo unspecified) | 0
5 | CCCCCn1c(SCc2ccncc2)nc2cc(C(=O)NCc3ccco3)ccc2c1=O | 40
6 | Cc1ccc(-c2nnc3n2N=C(c2ccccc2)CS3)cc1 | 0
7 | Cc1c(NC(=O)c2cc(CC(C)C)on2)c(=O)n(-c2ccccc2)n1C | 0
8 | CCOC(=O)CC1C(=O)NCCN1C(=O)NC1CCCCC1 (stereo unspecified) | 0
9 | CCn1c(SCC(=O)NCc2ccco2)nc2c(c1=O)SC(C)C2 (stereo unspecified) | 0
10 | CCCc1[nH]nc2c1C(C1CCCCC1)C(C#N)=C(N)O2 (stereo unspecified) | 0
11 | CC(C)Cn1c(SC(C)C(=O)Nc2ccc3c(c2)OCCO3)nc2ccccc2c1=O (stereo unspecified) | 40
12 | Cc1cccc(NC(=O)C2CC(=O)n3cnnc3S2)c1 (stereo unspecified) | 40
13 | COCCn1c(SCc2nc3ccccc3c(=O)[nH]2)nnc1-c1ccncc1 | 40
14 | COc1ccc2ccc(Oc3ncccn3)cc2c1 | 200
15 | CCOC(=O)N1CCC(Nc2c(N3CCN(c4cc(Cl)ccc4C)CC3)c(=O)c2=O)CC1 | 0
16 | Cc1nc(-c2cccc(NS(=O)(=O)c3ccccc3)c2)cs1 | 160
17 | CC1(C)N=C(N)N=C(N)N1c1cccc(C(=O)O)c1 | 0
18 | CCOC(=O)c1sc(NCc2ccco2)c(-c2nc3ccccc3s2)c1N | 0
19 | N#CC1(c2ccccc2)CCCN1C(=O)c1ccccc1Cl (stereo unspecified) | 0
20 | Cn1c(=O)oc2cc(S(=O)(=O)N3CCCc4ccccc43)ccc21 | 40
21 | CC1CCc2cc(F)ccc2N1C(=O)c1cnc2sccn2c1=O (stereo unspecified) | 0
22 | COc1ccc(-c2nc(CS(=O)CC(=O)N3CCCC3)c(C)o2)cc1 (stereo unspecified) | 0
23 | CC(C)(C)c1nc2ccccc2c2nnc(SCC(=O)Nc3nccs3)n12 | 80
24 | COc1ccc(NC(=O)CSc2nccn2-c2cccc(OC)c2)cc1 | 0
25 | Nc1nnnn1/N=C/c1ccccc1C(F)(F)F | 40
26 | Cc1c(Cl)cccc1NC(=O)c1cc(-c2ccccc2O)n[nH]1 | 0

Row | Structure (SMILES) | luminescence
27 | COc1ccc(N/N=C(\C=N\O)C(=O)c2ccc(OC)cc2)cc1 | 0
28 | CCOC(=O)CSc1ccc(-c2nc3ccccc3[nH]2)cn1 | 0
29 | Cc1nc(C)c(C(=O)C2=C(O)C(=O)N(CCN3CCOCC3)C2c2ccco2)s1 (stereo unspecified) | 0
30 | CC(C)OC(=O)c1nnc(Cc2ccc(F)cc2)o1 | 0
31 | CC(NC(=O)c1ccccc1Br)c1ccc2c(c1)CCCC2 (stereo unspecified) | 40
32 | Cc1ccc(C(=O)CC(C(=O)O)c2cn(CCC#N)c3ccccc23)cc1 (stereo unspecified) | 40
33 | CCC(C)c1ccc(-c2cc(C(=O)OCC(=O)Nc3cc(C)on3)c3ccccc3n2)cc1 (stereo unspecified) | 0
34 | CCc1cccc(C)c1NC(=O)CN1C(=O)c2ccccc2S1(=O)=O | 200
35 | N#Cc1nc(-c2cccc3ccccc23)oc1N1CCCCC1 | 0
36 | Cc1ccn2cc(CCNC(=O)C3CCCCC3)nc2c1 | 0
37 | Cc1c(NC(=O)CSc2nnc3sc4ccccc4n23)c(=O)n(-c2ccccc2)n1C | 40
38 | COC(=O)/C(=C\Nc1ccccc1N)c1ncc(C(F)(F)F)cc1Cl | 40
39 | COc1ccc(C(=O)NC(Cc2ccccc2)c2ccc3c(c2)OCCCO3)cc1 (stereo unspecified) | 0
40 | O=C(O)c1ccc(NS(=O)(=O)c2cccc3cccnc23)cc1 | 0
41 | CCCNS(=O)(=O)c1ccc(CCC(=O)N2CCN(c3ccc(OC)cc3)CC2)cc1 | 0
42 | O=C(c1ccco1)N1CCN=C1SCc1ccccc1Cl | 0
43 | Oc1c(C(c2cccs2)N2CCN(c3cccc(Cl)c3)CC2)sc2ncnn12 (stereo unspecified) | 40
44 | COc1ccc(C(=O)NCCn2cc(SCC(=O)NCc3ccco3)c3ccccc32)cc1 | 0
45 | CCn1c(SCC(=O)NCCc2ccccc2)nnc1-c1ccco1 | 0
46 | COc1cc(OC)cc(-c2cc(N)n(S(=O)(=O)Cc3ccccc3)n2)c1 | 40
47 | CCC(=O)N=c1sc2c(C)cc(C)cc2n1CC(=O)OC | 0
48 | Cc1ccc2[nH]c(=O)c(CN(CCCN(C)C)C(=O)Nc3ccc(Cl)cc3)cc2c1 | 0
49 | CC(=O)c1sc(NC(=O)c2ccccc2F)nc1C | 80
50 | CC(C)N(Cc1nc(-c2ccccc2)no1)C(=O)c1ccc(Cl)cc1 | 0
51 | O=C(O)C1CCC(=O)N(C2CCCCC2)C1c1ccccc1 (stereo unspecified) | 0
52 | Cc1ccn(CCSCC(=O)O)n1 | 0

Row | Structure (SMILES) | luminescence
53 | CCc1ccc(-c2cc(C(F)(F)F)n3nc(C(=O)Nc4c(C)nn(Cc5ccccc5C)c4C)cc3n2)s1 | 0
54 | Cc1cccc2cc(CN(Cc3cccs3)Cc3nnnn3Cc3ccccc3)c(=O)[nH]c12 | 0
55 | CC(=O)c1cccc(N(CC(=O)O)S(C)(=O)=O)c1 | 40
56 | CCN(CC)CCN1C(=O)C(=O)/C(=C(/O)c2c(C)[nH]c(C(=O)OC)c2C)C1c1cccs1 (stereo unspecified) | 0
57 | COc1ccc2nc(SCc3nc(N)nc(Nc4ccccc4)n3)[nH]c2c1 | 40
58 | CCOc1ccc(N(CC(=O)NC(C)(C)C)C(=O)c2ccco2)cc1 | 40
59 | CCOC(=O)c1c(C)c(C(=O)NCC2CCCO2)c(C)n1CC (stereo unspecified) | 0
60 | O=C(NCCC1=CCCCC1)c1ccc(F)c(S(=O)(=O)N2CCOCC2)c1 | 0
61 | BrC(=C\c1ccccc1)/C=N/N1CCN(Cc2ccccc2)CC1 | 0
62 | COC(=O)c1c(C)[nH]c(C)c1-c1ccccc1Cl | 0
63 | CCOC(=O)C(=CNc1cc(C)nn1-c1ccc(C)cc1)C(=O)OCC | 40
64 | CCc1nc(SCC(N)=O)c2c(=O)n(C)c(=O)n(C)c2n1 | 40
65 | COC(=O)c1ccc(Oc2ccc(C(C)(C)C)cc2)c([N+](=O)[O-])c1 | 0
66 | Cc1ccc(C(=O)c2ccc([N+](=O)[O-])cc2)cc1C | 40
67 | COC(=O)c1c(NC(=O)C2CC2)sc2c1CCCC2 | 40
68 | CS(=O)(=O)N(CC(=O)NCCC1=CCCCC1)C1CCCCC1 | 40
69 | O=C(CSc1nnc(C2CC2)n1Cc1ccccc1)c1cc2ccccc2o1 | 80
70 | COc1ccc(NC(=O)CSc2nc(O)cc(=O)n2C)cc1 | 0
71 | COc1cc(NC(=O)Cn2nc(C(F)(F)F)c3c2CCCC3)cc(OC)c1OC | 280
72 | CCOCCCN(Cc1ccco1)C(=O)c1cc2c(=O)[nH]c3ccc(C)cc3c2s1 | 0
73 | COc1cccc(-c2nc(CS(=O)CC(=O)NCc3ccccc3Cl)c(C)o2)c1 (stereo unspecified) | 0
74 | COC(=O)c1ccccc1NC(=O)C1CC(=O)N(c2ccccc2)C1 (stereo unspecified) | 0
75 | CCOC(=O)Cc1csc(-n2sc3ccccc3c2=O)n1 | 0
76 | O=C(NC1CCCc2ccccc21)C1CCN(C(=O)c2sccc2-n2cccc2)CC1 (stereo unspecified) | 40
77 | COC(=O)[C@H](C)NC(=O)Nc1cccc(C)c1 | 0
78 | CNC(=O)NC(=O)CSc1ncc(C(F)(F)F)cc1Cl | 0

Row | Structure (SMILES) | luminescence
79 | N#Cc1ccccc1OCC(=O)NC(N)=O | 0
80 | Cc1cc(NS(=O)(=O)c2ccc(NC(=O)C(C(C)C)N3C(=O)c4ccccc4C3=O)cc2)nc(C)n1 (stereo unspecified) | 0
81 | CCOC(=O)COc1cccc2c(=O)n(CC(=O)N3CCc4ccccc43)ccc12 | 0
82 | Cn1c(=O)c2c(nc(N3CCCCCC3)n2CCSc2nc3ccccc3o2)n(C)c1=O | 0
83 | O=C(Nc1ccc(Br)cc1F)C1CCCN(S(=O)(=O)c2cnc[nH]2)C1 (stereo unspecified) | 0
84 | O=C(Nc1nccs1)c1nc(-c2ccccc2)n(-c2ccccc2)n1 | 280
85 | Cc1csc2nc(CNC(=O)C3CC=CCC3C(=O)O)cn12 (stereo unspecified) | 0
86 | COC(=O)c1ccccc1NC(=O)Nc1nnc(N2CCC(C)CC2)s1 | 0
87 | CC(=O)Nc1nnc(-c2ccc(Cl)s2)o1 | 0
88 | CCOC(=O)N1CCN(C(=O)C2CCCN(S(=O)(=O)c3cccnc3)C2)CC1 (stereo unspecified) | 0
89 | O=C(CCc1ccccc1)Nc1ccc(F)cc1F | 40
90 | Cc1cccc(C)c1NC(=O)c1sccc1SCc1cccc(C(F)(F)F)c1 | 40
91 | COC(=O)c1cc(COc2ccc3c4c(c(=O)oc3c2)CCCC4)c(C)o1 | 0
92 | COc1ccc(OC)c(NC(=O)c2cn(C)c(=O)c3cc(OC)c(OC)cc23)c1 | 0
93 | CC1(C)CC(=O)c2cc(OCC(=O)N3CCOCC3)ccc2O1 | 40
94 | CC(C)C(NC(=O)c1cccs1)c1nnc(SCC(=O)Nc2nccs2)n1C (stereo unspecified) | 40
95 | COC(=O)c1nn(-c2ccccc2)c(Cl)c1/C=N/OCc1ccc(Cl)cc1Cl | 40
96 | CC(C)CC(=O)Nc1ccc(S(=O)(=O)NCc2ccco2)cc1 | 0
97 | CCOC(=O)C(C)Sc1nnc(Cc2cc(=O)[nH]c(=O)[nH]2)n1-c1ccc(OCC)cc1 (stereo unspecified) | 0
98 | CC1CCCCC1NC(=O)c1ccc(CNc2c(N3CCCC3)c(=O)c2=O)cc1 (stereo unspecified) | 0
99 | Cc1cnc(C(=O)Nc2cccc3cccnc23)cn1 | 40
100 | CN1CCN(c2cc3c(c4c2[nH]c2ccccc24)C(=O)CC(C)(C)C3)CC1 | 40
101 | Cc1cc(C(=O)CSc2nnc(-c3ccc(F)cc3)o2)c(C)n1CC1CCCO1 (stereo unspecified) | 0
